Assay in all cases: DAPPL (digital affinity profiling via proximity ligation, sequencing); 10 mM Tris-HCl pH 7.5, 50 mM NaCl, 1 mM DTT, 4% glycerol, room temperature, 30 min; GST-TFs on glutathione beads, 16-mer random dsDNA library, 0.1% formaldehyde crosslink after washing; high values mean tight binding
Test [1] has as its target T1, FLI1 (Homo sapiens, UniProt Q01543 1-452).
T1 sequence: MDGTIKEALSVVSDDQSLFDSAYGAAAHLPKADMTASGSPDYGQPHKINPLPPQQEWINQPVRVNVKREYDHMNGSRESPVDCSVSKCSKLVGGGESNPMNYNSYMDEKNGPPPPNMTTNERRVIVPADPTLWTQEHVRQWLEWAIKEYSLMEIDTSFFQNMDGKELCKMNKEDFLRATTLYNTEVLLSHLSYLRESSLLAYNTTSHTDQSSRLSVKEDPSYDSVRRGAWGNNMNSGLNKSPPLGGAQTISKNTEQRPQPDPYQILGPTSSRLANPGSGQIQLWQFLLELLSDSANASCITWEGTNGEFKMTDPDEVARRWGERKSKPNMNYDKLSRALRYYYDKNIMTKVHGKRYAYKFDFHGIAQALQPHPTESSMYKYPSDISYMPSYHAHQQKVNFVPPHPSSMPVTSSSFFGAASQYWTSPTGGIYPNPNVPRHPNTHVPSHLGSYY
Particulars: protein: recombinant; tags: N-terminal GST; dsDNA, one strand shown. The gist of the method: (§1)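 Sequencing on an Illumina NextSeq500 followed washing, crosslinking with 0.1% formaldehyde, proximity ligation (BsaI/T4 ligase, 1 h, 37 °C) and PCR amplification of pools that had been incubated for 30 min at room temperature with 200 nmole of a random double-stranded 16-mer DNA library in Tris/NaCl/DTT/glycerol buffer. Each pool held DNA-barcoded human transcription factors, expressed in yeast as GST fusions and captured on glutathione beads, plus a tag-only sample. Binding signal is a hexamer's read frequency for a factor divided by its frequency in the tag-only sample.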

Test [2] deals with T2, ELK1 (Homo sapiens, UniProt P19419 1-428).
T2 sequence: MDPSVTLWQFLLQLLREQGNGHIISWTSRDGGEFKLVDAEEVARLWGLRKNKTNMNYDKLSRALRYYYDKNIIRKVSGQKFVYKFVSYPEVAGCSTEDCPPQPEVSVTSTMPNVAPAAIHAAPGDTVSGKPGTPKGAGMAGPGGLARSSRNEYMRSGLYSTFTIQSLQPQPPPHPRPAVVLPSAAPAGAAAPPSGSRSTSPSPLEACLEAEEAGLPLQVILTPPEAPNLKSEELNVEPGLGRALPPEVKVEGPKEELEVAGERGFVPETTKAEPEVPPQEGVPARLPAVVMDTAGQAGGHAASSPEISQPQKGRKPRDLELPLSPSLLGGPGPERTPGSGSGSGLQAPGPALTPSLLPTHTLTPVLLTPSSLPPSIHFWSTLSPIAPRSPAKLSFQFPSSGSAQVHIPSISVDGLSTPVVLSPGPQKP
Particulars: protein: recombinant; tags: N-terminal GST; dsDNA, one strand shown. A digest of the protocol:
as §1

Test [3] concerns the target T3, GABPA (Homo sapiens, UniProt Q06546 1-454).
T3 sequence: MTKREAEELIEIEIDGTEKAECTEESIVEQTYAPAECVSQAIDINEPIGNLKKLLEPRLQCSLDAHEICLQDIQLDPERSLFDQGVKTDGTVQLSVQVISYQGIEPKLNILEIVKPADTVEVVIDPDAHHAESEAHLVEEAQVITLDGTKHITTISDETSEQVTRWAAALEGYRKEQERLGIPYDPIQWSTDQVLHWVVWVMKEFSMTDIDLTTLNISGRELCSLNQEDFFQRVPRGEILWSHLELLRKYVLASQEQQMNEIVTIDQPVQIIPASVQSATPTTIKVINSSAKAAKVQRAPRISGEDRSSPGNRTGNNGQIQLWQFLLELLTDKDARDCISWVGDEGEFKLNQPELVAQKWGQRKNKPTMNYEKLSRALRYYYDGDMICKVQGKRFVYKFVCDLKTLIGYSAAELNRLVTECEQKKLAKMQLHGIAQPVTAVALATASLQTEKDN
Particulars: protein: recombinant; tags: N-terminal GST; dsDNA, one strand shown. The gist of the method:
as §1

In test [4] the target is T4, ERG (Homo sapiens, UniProt P11308 1-479).
T4 sequence: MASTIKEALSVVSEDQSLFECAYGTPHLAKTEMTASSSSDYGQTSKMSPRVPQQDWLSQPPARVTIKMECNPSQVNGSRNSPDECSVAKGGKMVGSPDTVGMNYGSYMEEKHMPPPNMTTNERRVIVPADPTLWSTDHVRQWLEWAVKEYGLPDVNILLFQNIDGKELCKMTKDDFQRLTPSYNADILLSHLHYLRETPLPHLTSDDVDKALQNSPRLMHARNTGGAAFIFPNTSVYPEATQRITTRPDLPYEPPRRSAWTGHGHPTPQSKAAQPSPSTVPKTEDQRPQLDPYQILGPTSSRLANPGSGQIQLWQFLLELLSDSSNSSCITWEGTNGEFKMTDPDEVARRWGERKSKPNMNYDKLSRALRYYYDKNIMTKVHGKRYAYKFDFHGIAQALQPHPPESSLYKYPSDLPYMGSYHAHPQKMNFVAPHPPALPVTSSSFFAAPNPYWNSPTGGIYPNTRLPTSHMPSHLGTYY
Particulars: protein: recombinant; tags: N-terminal GST; dsDNA, one strand shown. The gist of the method: as §1

The target in test [5] is ELF1 (Homo sapiens, UniProt P32519 1-619). Conditions: protein: recombinant; tags: N-terminal GST; dsDNA, one strand shown. The gist of the method: as §1
The target in test [6] is T5, EHF (Homo sapiens, UniProt Q9NZC4 1-300).
T5 sequence: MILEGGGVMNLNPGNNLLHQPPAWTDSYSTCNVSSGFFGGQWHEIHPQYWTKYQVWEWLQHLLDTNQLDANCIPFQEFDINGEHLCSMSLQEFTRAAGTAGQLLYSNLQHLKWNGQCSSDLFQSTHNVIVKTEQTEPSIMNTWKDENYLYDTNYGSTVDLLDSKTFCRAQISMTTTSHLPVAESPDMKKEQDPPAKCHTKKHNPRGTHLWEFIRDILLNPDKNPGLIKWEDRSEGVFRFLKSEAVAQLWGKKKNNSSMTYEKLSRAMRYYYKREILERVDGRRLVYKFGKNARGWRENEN
Particulars: protein: recombinant; tags: N-terminal GST; dsDNA, one strand shown. The gist of the method: as §1

The target of test [7] is SPI1 (Homo sapiens, UniProt P17947 1-270). Conditions: protein: recombinant; tags: N-terminal GST; dsDNA, one strand shown. A digest of the protocol: as §1
In test [8] the target is SPIB (Homo sapiens, UniProt Q01892 1-262). Conditions: protein: recombinant; tags: N-terminal GST; dsDNA, one strand shown. A digest of the protocol:
as §1

Test [9] has as its target T6, ELK3 (Homo sapiens, UniProt P41970 1-407).
T6 sequence: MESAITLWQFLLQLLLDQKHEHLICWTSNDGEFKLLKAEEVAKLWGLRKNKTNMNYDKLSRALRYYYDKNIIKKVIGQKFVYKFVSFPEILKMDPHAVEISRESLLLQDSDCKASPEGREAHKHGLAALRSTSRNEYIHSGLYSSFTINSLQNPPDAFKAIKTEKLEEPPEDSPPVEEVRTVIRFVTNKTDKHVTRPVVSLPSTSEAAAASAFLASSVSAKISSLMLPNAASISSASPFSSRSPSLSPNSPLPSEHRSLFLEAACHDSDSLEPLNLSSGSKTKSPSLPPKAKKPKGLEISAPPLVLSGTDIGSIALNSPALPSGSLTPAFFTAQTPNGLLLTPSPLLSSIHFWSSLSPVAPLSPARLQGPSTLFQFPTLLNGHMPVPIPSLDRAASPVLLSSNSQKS
Particulars: protein: recombinant; tags: N-terminal GST; dsDNA, one strand shown. A digest of the protocol: as §1

The target in test [10] is T7, FEV (Homo sapiens, UniProt Q99581 1-238).
T7 sequence: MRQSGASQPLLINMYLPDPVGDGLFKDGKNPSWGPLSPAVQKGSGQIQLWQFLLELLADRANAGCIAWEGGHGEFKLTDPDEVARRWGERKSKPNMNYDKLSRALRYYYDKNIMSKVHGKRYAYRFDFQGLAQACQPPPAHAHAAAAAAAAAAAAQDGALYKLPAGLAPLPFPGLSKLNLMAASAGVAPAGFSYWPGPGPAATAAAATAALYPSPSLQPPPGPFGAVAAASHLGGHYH
Conditions: protein: recombinant; tags: N-terminal GST; dsDNA, one strand shown. The gist of the method:
as §1

The target in test [11] is ETV5 (Homo sapiens, UniProt P41161 1-510). Particulars: protein: recombinant; tags: N-terminal GST; dsDNA, one strand shown. The gist of the method: as §1
Test [12] addresses HSF1 (Homo sapiens, UniProt Q00613 1-529). Conditions: protein: recombinant; tags: N-terminal GST; chain copies: 3; dsDNA, one strand shown. The gist of the method: as §1
The target of test [13] is T8, SPIC (Homo sapiens, UniProt Q8N5J4 1-248).
T8 sequence: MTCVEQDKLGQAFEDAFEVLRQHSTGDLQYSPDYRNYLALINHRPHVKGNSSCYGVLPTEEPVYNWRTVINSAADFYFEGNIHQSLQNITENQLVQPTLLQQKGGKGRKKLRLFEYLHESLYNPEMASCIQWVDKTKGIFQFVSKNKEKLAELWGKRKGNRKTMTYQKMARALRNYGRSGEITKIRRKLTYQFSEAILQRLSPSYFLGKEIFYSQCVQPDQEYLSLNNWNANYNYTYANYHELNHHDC
Particulars: protein: recombinant; tags: N-terminal GST; dsDNA, one strand shown. The gist of the method: as §1

In test [14] the target is ELF4 (Homo sapiens, UniProt Q99607 1-663). Particulars: protein: recombinant; tags: N-terminal GST; dsDNA, one strand shown. The gist of the method:
as §1

In test [15] the target is T9, ELK4 (Homo sapiens, UniProt P28324-2 1-405).
T9 sequence: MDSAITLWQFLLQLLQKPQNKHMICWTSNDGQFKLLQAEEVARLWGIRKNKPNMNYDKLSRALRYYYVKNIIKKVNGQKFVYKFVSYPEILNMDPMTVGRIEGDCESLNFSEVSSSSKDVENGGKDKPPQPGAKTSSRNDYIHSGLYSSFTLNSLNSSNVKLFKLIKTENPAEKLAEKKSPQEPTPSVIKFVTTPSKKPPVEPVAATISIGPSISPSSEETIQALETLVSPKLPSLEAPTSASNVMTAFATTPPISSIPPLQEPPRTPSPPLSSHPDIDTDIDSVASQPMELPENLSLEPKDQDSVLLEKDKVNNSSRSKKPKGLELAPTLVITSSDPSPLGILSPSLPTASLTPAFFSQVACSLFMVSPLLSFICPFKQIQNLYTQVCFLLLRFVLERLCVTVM
Particulars: protein: recombinant; tags: N-terminal GST; dsDNA, one strand shown. A digest of the protocol:
as §1

Test [16] deals with T10, ETV2 (Homo sapiens, UniProt O00321 1-342).
T10 sequence: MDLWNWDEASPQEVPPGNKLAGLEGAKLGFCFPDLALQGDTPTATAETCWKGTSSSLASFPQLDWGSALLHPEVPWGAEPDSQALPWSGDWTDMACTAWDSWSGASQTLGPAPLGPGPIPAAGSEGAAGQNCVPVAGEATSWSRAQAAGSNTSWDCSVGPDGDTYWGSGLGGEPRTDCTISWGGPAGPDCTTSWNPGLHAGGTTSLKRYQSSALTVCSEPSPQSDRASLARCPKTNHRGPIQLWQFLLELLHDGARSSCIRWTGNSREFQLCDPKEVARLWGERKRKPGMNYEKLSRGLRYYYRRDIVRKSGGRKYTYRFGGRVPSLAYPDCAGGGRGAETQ
Conditions: protein: recombinant; tags: N-terminal GST; dsDNA, one strand shown. A digest of the protocol: as §1

Test [17] has as its target T11, ELF3 (Homo sapiens, UniProt P78545 1-371).
T11 sequence: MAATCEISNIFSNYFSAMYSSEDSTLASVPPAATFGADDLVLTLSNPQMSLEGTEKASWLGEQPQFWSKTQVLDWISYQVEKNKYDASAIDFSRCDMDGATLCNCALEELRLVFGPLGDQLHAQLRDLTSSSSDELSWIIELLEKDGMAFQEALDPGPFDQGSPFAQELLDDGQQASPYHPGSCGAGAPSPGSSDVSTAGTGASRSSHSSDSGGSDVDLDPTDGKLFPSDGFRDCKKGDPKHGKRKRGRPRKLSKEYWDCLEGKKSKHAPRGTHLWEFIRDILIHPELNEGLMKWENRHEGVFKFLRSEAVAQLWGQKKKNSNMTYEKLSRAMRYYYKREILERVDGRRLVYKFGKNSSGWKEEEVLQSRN
Particulars: protein: recombinant; tags: N-terminal GST; dsDNA, one strand shown. The gist of the method:
as §1

For test [18], the target named is ETV1 (Homo sapiens, UniProt P50549 1-477). Conditions: protein: recombinant; tags: N-terminal GST; dsDNA, one strand shown. The gist of the method: as §1
ETV1, sequence (P50549 whole entry): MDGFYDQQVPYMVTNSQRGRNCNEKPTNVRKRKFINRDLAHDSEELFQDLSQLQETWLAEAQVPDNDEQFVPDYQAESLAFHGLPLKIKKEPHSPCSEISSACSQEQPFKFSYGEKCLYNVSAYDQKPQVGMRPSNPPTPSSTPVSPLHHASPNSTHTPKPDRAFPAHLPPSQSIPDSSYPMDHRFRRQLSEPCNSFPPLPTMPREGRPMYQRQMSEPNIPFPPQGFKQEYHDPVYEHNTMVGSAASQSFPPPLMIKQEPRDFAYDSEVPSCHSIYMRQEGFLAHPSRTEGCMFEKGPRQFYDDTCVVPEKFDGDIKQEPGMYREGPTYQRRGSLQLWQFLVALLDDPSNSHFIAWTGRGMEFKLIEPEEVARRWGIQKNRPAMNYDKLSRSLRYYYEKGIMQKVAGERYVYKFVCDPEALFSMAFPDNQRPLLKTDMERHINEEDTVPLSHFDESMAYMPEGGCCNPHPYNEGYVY

HSF1, sequence (Q00613 whole entry): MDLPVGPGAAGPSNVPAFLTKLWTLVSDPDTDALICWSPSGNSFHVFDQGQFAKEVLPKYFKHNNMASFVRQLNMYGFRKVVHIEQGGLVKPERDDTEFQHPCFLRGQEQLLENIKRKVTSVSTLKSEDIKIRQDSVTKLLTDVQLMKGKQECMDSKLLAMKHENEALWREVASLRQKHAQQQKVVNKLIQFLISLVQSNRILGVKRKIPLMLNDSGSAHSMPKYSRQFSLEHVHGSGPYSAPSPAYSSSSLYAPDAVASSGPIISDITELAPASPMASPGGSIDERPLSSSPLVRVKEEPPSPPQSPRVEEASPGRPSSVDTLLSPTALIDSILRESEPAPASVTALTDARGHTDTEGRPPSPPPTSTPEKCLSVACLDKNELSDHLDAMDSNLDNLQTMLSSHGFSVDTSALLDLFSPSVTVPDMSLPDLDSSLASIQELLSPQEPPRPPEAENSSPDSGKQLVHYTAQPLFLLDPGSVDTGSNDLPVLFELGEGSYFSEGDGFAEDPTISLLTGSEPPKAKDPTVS
ELF1, sequence (P32519 whole entry): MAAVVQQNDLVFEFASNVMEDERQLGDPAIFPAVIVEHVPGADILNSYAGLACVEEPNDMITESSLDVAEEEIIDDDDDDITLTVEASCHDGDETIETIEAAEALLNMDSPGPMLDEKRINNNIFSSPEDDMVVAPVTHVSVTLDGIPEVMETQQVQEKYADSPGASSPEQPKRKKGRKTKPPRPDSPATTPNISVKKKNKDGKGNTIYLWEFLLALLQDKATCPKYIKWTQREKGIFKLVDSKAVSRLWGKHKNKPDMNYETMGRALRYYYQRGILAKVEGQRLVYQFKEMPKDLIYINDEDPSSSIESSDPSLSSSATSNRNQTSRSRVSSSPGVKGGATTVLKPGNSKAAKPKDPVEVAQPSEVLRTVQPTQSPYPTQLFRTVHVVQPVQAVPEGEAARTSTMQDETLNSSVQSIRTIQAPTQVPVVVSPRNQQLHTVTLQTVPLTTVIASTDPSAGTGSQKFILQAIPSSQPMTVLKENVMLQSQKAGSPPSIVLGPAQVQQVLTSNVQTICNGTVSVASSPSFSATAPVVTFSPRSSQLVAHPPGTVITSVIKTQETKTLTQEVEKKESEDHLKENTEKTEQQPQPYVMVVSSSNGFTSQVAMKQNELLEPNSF
ELF4, sequence (Q99607 whole entry): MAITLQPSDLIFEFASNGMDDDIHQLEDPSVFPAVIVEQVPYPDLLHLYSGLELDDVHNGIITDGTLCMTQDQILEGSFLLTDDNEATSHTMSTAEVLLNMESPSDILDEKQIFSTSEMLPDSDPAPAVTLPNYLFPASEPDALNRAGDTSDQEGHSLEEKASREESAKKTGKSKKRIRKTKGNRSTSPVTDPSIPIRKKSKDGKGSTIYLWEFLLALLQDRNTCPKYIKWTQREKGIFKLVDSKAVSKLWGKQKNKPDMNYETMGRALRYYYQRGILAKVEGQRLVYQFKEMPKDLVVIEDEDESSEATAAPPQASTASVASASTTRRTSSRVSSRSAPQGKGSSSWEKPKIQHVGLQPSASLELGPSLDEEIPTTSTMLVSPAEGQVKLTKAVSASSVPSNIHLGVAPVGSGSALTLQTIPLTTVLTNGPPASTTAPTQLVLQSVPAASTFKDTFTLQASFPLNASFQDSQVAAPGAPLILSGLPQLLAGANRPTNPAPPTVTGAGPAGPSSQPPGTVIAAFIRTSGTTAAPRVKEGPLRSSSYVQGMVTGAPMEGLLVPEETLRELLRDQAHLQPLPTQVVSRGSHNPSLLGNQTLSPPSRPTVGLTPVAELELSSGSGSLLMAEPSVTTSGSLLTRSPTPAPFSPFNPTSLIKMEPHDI
SPIB, sequence (Q01892 whole entry): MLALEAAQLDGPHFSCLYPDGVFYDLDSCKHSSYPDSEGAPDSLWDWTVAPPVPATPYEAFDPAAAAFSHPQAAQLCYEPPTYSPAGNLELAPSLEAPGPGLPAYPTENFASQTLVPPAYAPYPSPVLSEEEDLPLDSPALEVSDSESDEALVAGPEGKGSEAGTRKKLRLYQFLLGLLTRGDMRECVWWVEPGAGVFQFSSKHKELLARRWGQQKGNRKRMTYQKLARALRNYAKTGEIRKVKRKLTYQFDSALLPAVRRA
ETV5, sequence (P41161 whole entry): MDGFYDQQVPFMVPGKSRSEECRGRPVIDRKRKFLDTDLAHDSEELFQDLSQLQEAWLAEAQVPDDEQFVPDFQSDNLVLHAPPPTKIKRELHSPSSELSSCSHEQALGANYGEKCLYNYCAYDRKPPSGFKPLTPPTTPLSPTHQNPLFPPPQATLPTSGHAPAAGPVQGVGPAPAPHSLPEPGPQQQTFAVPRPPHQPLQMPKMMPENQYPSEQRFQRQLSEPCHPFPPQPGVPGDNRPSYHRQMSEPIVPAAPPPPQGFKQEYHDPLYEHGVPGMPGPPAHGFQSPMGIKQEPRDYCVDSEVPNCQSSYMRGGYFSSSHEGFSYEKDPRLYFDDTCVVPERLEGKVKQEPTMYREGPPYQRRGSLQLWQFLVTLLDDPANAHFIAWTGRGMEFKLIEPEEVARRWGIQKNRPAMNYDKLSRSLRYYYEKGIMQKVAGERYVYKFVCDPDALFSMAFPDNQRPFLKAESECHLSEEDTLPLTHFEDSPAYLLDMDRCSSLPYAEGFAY

Consider CCGGCA, for which the binding signal was 1.38 fold enrichment (6-mer frequency, TF over GST control) in test [1]; 1.37 fold enrichment (6-mer frequency, TF over GST control) in test [2]; 1.39 fold enrichment (6-mer frequency, TF over GST control) in [3]; 1.53 fold enrichment (6-mer frequency, TF over GST control) in test [4]; 1.29 fold enrichment (6-mer frequency, TF over GST control) in test [5]; 1.4 fold enrichment (6-mer frequency, TF over GST control) in test [6]. The binding signal in test [7] is 1.44 fold enrichment (6-mer frequency, TF over GST control); in test [8], 1.53 fold enrichment (6-mer frequency, TF over GST control); in test [9] it was 1.5 fold enrichment (6-mer frequency, TF over GST control); in [10], 1.53 fold enrichment (6-mer frequency, TF over GST control); in [11], 1.47 fold enrichment (6-mer frequency, TF over GST control); in test [12], 1.01 fold enrichment (6-mer frequency, TF over GST control). The binding signal is 1.32 fold enrichment (6-mer frequency, TF over GST control) in test [13]; 1.28 fold enrichment (6-mer frequency, TF over GST control) in [14]; 1.24 fold enrichment (6-mer frequency, TF over GST control) in test [15]; 1.28 fold enrichment (6-mer frequency, TF over GST control) in test [16]; 1.31 fold enrichment (6-mer frequency, TF over GST control) in [17]; 1.46 fold enrichment (6-mer frequency, TF over GST control) in [18].

The values above are taken from article PMC7862700, “An all-to-all approach to the identification of sequence-specific readers for epigenetic DNA modifications on cytosine”.
